Source: PubChem BioAssay (NCI)
About 83,000 compounds went through this panel and 20% of them were active in at least one assay; those are over-represented in the sample as a whole.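 Plates (96-well) were seeded with cells, treated with compound at one concentration, and incubated for 48 hours before percent growth was determined.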 A number with no mark means an inactive call. Active and inactive are the calls of the source. How the source made its calls: active means growth percent below 10; inactive means the rest.

Key:
Test in all cases: NCI-60 one-dose screen, 48 h (100 = growth as untreated, 0 = no growth, -100 = all killed)
Conditions in all cases: 10 µM unless noted
SK-MEL-2 melanoma = test system: SK-MEL-2 melanoma
SN12C renal = test system: SN12C renal
UO-31 renal = test system: UO-31 renal
TK-10 renal = test system: TK-10 renal
ACHN renal = test system: ACHN renal
CAKI-1 renal = test system: CAKI-1 renal
A498 renal = test system: A498 renal
CCRF-CEM leukemia = test system: CCRF-CEM leukemia
MOLT-4 leukemia = test system: MOLT-4 leukemia
SR leukemia = test system: SR leukemia
RPMI-8226 leukemia = test system: RPMI-8226 leukemia
OVCAR-8 ovarian = test system: OVCAR-8 ovarian
OVCAR-5 ovarian = test system: OVCAR-5 ovarian
OVCAR-4 ovarian = test system: OVCAR-4 ovarian
SK-OV-3 ovarian = test system: SK-OV-3 ovarian
IGROV1 ovarian = test system: IGROV1 ovarian
OVCAR-3 ovarian = test system: OVCAR-3 ovarian
HS 578T breast = test system: HS 578T breast
NCI/ADR-RES ovarian = test system: NCI/ADR-RES ovarian

Structure (SMILES): CC1(C)C(=O)/C(=C\c2ccc(C(F)(F)F)cc2)C[C@]2(C)[C@H]3CC[C@@H]4[C@H]5[C@H](C(=O)/C=C/c6ccc(C(F)(F)F)cc6)CC[C@]5(CO)CC[C@@]4(C)[C@]3(C)CC[C@@H]12
- growth (SK-MEL-2 melanoma): 105%
- growth (SN12C renal): 91.8%
- growth (UO-31 renal): 66.6%
- growth (TK-10 renal): 126%
- growth (ACHN renal): 91.9%
- growth (CAKI-1 renal): 56.2%
- growth (A498 renal): 93.7%
- growth (CCRF-CEM leukemia): 90.5%
- growth (MOLT-4 leukemia): 82.5%
- growth (SR leukemia): 82.2%
- growth (RPMI-8226 leukemia): 88.6%
- growth (OVCAR-8 ovarian): 79.6%
- growth (OVCAR-5 ovarian): 107%
- growth (OVCAR-4 ovarian): 96.6%
- growth (SK-OV-3 ovarian): 110%
- growth (IGROV1 ovarian): 92.4%
- growth (OVCAR-3 ovarian): 97%
- growth (HS 578T breast): 95.8%
- growth (NCI/ADR-RES ovarian): 99.1%

Structure (SMILES): CC(=O)Nc1ccc(S(=O)(=O)n2ccc(-c3ccc4c(c3)CCC(C)(C)O4)n2)cc1
- growth (SK-MEL-2 melanoma): 53.5%
- growth (SN12C renal): 89%
- growth (UO-31 renal): 67.9%
- growth (TK-10 renal): 55.1%
- growth (ACHN renal): 79.3%
- growth (CAKI-1 renal): 48.8%
- growth (A498 renal): 21.9%
- growth (CCRF-CEM leukemia): 55.4%
- growth (MOLT-4 leukemia): 50.7%
- growth (SR leukemia): 56.4%
- growth (RPMI-8226 leukemia): 43.7%
- growth (OVCAR-8 ovarian): 69.4%
- growth (OVCAR-5 ovarian): 96.3%
- growth (OVCAR-4 ovarian): 46.2%
- growth (IGROV1 ovarian): 68%
- growth (OVCAR-3 ovarian): 74.4%
- growth (HS 578T breast): 102%
- growth (NCI/ADR-RES ovarian): 56.9%

Structure (SMILES): O=C1C2(c3ccccc3)C(c3ccccc3)=C(c3ccccc3)C1(c1ccccc1)C1CC=CC12 (stereo not drawn)
- growth (SK-MEL-2 melanoma): 82.6%
- growth (SN12C renal): 86.1%
- growth (UO-31 renal): 61.6%
- growth (TK-10 renal): 118%
- growth (ACHN renal): 86.7%
- growth (CAKI-1 renal): 52.6%
- growth (A498 renal): 89.2%
- growth (CCRF-CEM leukemia): 84.2%
- growth (MOLT-4 leukemia): 84.4%
- growth (RPMI-8226 leukemia): 50.2%
- growth (OVCAR-8 ovarian): 87.5%
- growth (OVCAR-5 ovarian): 97.9%
- growth (OVCAR-4 ovarian): 69.5%
- growth (SK-OV-3 ovarian): 96.3%
- growth (IGROV1 ovarian): 86.9%
- growth (OVCAR-3 ovarian): 89.5%
- growth (HS 578T breast): 106%
- growth (NCI/ADR-RES ovarian): 90.3%

Structure (SMILES): Cc1ccc(-c2csc(NC(=O)CCCCl)n2)cc1
- growth (SK-MEL-2 melanoma): 92.2%
- growth (SN12C renal): 89.2%
- growth (UO-31 renal): 74.5%
- growth (TK-10 renal): 98.8%
- growth (ACHN renal): 99.2%
- growth (CAKI-1 renal): 91.6%
- growth (A498 renal): 82.3%
- growth (CCRF-CEM leukemia): 96.3%
- growth (MOLT-4 leukemia): 79.1%
- growth (SR leukemia): 84.4%
- growth (RPMI-8226 leukemia): 82.7%
- growth (OVCAR-8 ovarian): 106%
- growth (OVCAR-5 ovarian): 94.6%
- growth (OVCAR-4 ovarian): 90.7%
- growth (SK-OV-3 ovarian): 105%
- growth (IGROV1 ovarian): 95%
- growth (OVCAR-3 ovarian): 101%
- growth (HS 578T breast): 105%
- growth (NCI/ADR-RES ovarian): 101%

Structure (SMILES): COC(=O)C(Sc1ccc(Cl)cc1)C1SC(=S)N(Cc2ccccc2)C1=O (stereo not drawn)
- growth (SK-MEL-2 melanoma): 96.3%
- growth (SN12C renal): 82.3%
- growth (UO-31 renal): 60.2%
- growth (TK-10 renal): 115%
- growth (ACHN renal): 97.6%
- growth (CAKI-1 renal): 100%
- growth (A498 renal): 102%
- growth (CCRF-CEM leukemia): 20.5%
- growth (MOLT-4 leukemia): 62.1%
- growth (SR leukemia): 50.8%
- growth (RPMI-8226 leukemia): 84.6%
- growth (OVCAR-8 ovarian): 101%
- growth (OVCAR-5 ovarian): 118%
- growth (SK-OV-3 ovarian): 108%
- growth (OVCAR-3 ovarian): 105%
- growth (HS 578T breast): 106%
- growth (NCI/ADR-RES ovarian): 102%

Structure (SMILES): COC(=O)c1cc(=O)nc(N/N=C/c2ccco2)s1
- growth (SK-MEL-2 melanoma): 117%
- growth (SN12C renal): 102%
- growth (UO-31 renal): 87.5%
- growth (TK-10 renal): 118%
- growth (ACHN renal): 104%
- growth (CAKI-1 renal): 105%
- growth (A498 renal): 99.5%
- growth (CCRF-CEM leukemia): 95.6%
- growth (MOLT-4 leukemia): 94.9%
- growth (RPMI-8226 leukemia): 96%
- growth (OVCAR-8 ovarian): 107%
- growth (OVCAR-5 ovarian): 108%
- growth (OVCAR-4 ovarian): 96.7%
- growth (SK-OV-3 ovarian): 117%
- growth (IGROV1 ovarian): 93.4%
- growth (OVCAR-3 ovarian): 106%
- growth (HS 578T breast): 106%
- growth (NCI/ADR-RES ovarian): 104%

Structure (SMILES): COc1ccc(N2CCN(Cc3cc(C(=O)/C=C/c4c[nH]c5ccccc45)ccc3O)CC2)cc1
- growth (SK-MEL-2 melanoma): 107%
- growth (SN12C renal): 97.1%
- growth (UO-31 renal): 55.9%
- growth (TK-10 renal): 117%
- growth (ACHN renal): 97.4%
- growth (CAKI-1 renal): 90.2%
- growth (A498 renal): 106%
- growth (CCRF-CEM leukemia): 95.8%
- growth (MOLT-4 leukemia): 95%
- growth (RPMI-8226 leukemia): 94.8%
- growth (OVCAR-8 ovarian): 95.5%
- growth (OVCAR-5 ovarian): 106%
- growth (OVCAR-4 ovarian): 93%
- growth (SK-OV-3 ovarian): 93.5%
- growth (IGROV1 ovarian): 109%
- growth (OVCAR-3 ovarian): 114%
- growth (HS 578T breast): 105%
- growth (NCI/ADR-RES ovarian): 106%

Structure (SMILES): COc1ccc(C2C=C(c3ccc(Cl)cc3)N=C3SC=C(C)N32)c(Br)c1 (stereo not drawn)
- growth (SK-MEL-2 melanoma): 68.3%
- growth (SN12C renal): 46.4%
- growth (UO-31 renal): 40.7%
- growth (TK-10 renal): 65.2%
- growth (ACHN renal): 53%
- growth (CAKI-1 renal): 49.9%
- growth (A498 renal): 90.2%
- growth (CCRF-CEM leukemia): 7.84% (active)
- growth (MOLT-4 leukemia): 29.5%
- growth (RPMI-8226 leukemia): 14.9%
- growth (OVCAR-8 ovarian): 18.6%
- growth (OVCAR-5 ovarian): 67%
- growth (OVCAR-4 ovarian): 48.1%
- growth (SK-OV-3 ovarian): 35.3%
- growth (IGROV1 ovarian): 46.1%
- growth (OVCAR-3 ovarian): 10.8%
- growth (HS 578T breast): 56.3%
- growth (NCI/ADR-RES ovarian): 33.2%

Structure (SMILES): COc1cc(-c2nn(-c3cccc(NC(=O)c4ccc(N5CCOCC5)c(C(F)(F)F)c4)c3)cc2-c2ccncc2)ccc1Cl
- growth (SK-MEL-2 melanoma): -8.84% (active)
- growth (SN12C renal): 31%
- growth (UO-31 renal): 24.6%
- growth (TK-10 renal): 17.8%
- growth (ACHN renal): 21.3%
- growth (CAKI-1 renal): 39.9%
- growth (A498 renal): -29.7% (active)
- growth (CCRF-CEM leukemia): 0.907% (active)
- growth (MOLT-4 leukemia): 4.07% (active)
- growth (RPMI-8226 leukemia): 8.3% (active)
- growth (OVCAR-8 ovarian): 5.23% (active)
- growth (OVCAR-5 ovarian): 34.7%
- growth (OVCAR-4 ovarian): 52.3%
- growth (SK-OV-3 ovarian): 1.88% (active)
- growth (IGROV1 ovarian): 41.8%
- growth (OVCAR-3 ovarian): -29.8% (active)
- growth (HS 578T breast): -13.6% (active)
- growth (NCI/ADR-RES ovarian): -7.13% (active)
